SMILES strings stand for the structures. Calls of active or inactive are those of the source. How the source made its calls: active means hit-call score of the fitted dose curve at least 0.9, where 1 is the maximum; inactive means score below 0.9.

Myc proto-oncogene protein (Homo sapiens), sequence (P01106 whole entry, looked up): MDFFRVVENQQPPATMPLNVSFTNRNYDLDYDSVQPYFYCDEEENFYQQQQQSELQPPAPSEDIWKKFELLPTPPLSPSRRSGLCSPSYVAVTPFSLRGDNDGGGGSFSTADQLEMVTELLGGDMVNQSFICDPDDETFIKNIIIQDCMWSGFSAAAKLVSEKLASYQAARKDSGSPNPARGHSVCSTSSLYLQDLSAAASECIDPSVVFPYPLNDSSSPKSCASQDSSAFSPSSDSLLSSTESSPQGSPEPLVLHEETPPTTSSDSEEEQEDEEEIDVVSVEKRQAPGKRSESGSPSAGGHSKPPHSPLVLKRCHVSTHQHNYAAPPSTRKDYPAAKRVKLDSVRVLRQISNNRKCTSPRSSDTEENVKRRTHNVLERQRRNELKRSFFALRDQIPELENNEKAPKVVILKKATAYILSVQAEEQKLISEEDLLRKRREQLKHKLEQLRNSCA

One test deals with Nuclear respiratory factor 1 (Homo sapiens) (UniProt Q16656). Put plainly: ATG_NRF1_CIS: Attagene CIS-FACTORIAL HepG2 Assay for human Nuclear Respiratory Factor 1 (NRF1) Orphan Gene (AID 2282987). As to conditions: HepG2 NRF1 cis-element reporter, Attagene multiplex; actives raise or lower the signal. An outline of the steps: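 Cells (HepG2, transient MRTU transfection) are exposed to compound for 24 h, then RNA isolated and reporter mRNA amplified and fluorescently labelled. Fragments are separated by capillary electrophoresis; signal change is fitted bidirectionally relative to DMSO.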
Nuclear respiratory factor 1 (Homo sapiens), sequence (Q16656 whole entry, looked up, the tested form may be a part): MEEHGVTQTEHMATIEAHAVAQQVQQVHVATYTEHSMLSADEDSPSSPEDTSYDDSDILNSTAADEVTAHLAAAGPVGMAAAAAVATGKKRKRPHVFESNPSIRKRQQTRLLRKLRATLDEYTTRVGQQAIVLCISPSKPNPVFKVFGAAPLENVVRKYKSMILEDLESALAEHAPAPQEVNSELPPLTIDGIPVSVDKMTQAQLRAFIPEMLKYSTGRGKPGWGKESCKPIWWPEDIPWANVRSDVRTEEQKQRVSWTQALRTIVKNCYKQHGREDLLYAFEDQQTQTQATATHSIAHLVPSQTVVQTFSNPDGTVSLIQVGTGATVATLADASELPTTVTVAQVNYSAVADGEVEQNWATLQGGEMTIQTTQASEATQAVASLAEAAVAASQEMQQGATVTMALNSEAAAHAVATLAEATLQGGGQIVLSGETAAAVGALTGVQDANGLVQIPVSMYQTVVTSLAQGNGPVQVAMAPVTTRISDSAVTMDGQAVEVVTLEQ
With `CCOC(=O)C1CC(=O)C(=C(O)C2CC2)C(=O)C1` (centres undefined), the compound was classed as inactive.

Take `CCCCCC/C=C/CCCCCCCC(=O)O`: the result was inactive.

Turning to `Oc1ccc(C2(c3ccc(O)c(C4CCCCC4)c3)CCCCC2)cc1C1CCCCC1`, the compound was called inactive.

For the compound `N#CCCOCCC#N`, the outcome was inactive.

As to `CCCCCCCCCCCCCC[P+](CCCC)(CCCC)CCCC`, the compound was classed as inactive.

Take `CCc1cc(Cc2cc(CC)c(N)c(CC)c2)cc(CC)c1N`: the call was inactive.

`CC(C)(C)c1cc(Cc2cc(C(C)(C)C)c(O)c(C(C)(C)C)c2)cc(C(C)(C)C)c1O`: the compound was classed as inactive.

In the case of `O=C1OC(=O)c2ccc3c4c(ccc1c24)C(=O)OC3=O`, the compound was classed as inactive.

With `OCCC(O)CO` (centres undefined), the outcome was inactive.

As to `Cc1ccc(O)cn1`, the compound was called inactive.

For `CCOC(OCC)OCC`, the call was inactive.

On to `Brc1ccccn1`, for which the call was inactive.

On to `O=S(=O)(O)CCC(F)(F)C(F)(F)C(F)(F)C(F)(F)F`, for which the call was inactive.

Regarding `C[C@]12CC[C@H]3C(=CCc4cc(O)ccc43)[C@@H]1CCC2=O`, the outcome was inactive.

Turning to `CCCCC(CC)COC(=O)c1ccc(N(C)C)cc1` (centres undefined), the compound was classed as inactive.

For the compound `CN(C)C(C)(C)CO`, the compound was classed as inactive.

With `O=S(=O)(O)c1ccc(Cl)cc1`, the result was inactive.

Consider `N#Cc1ccccc1O`, for which the result was inactive.

For the compound `CN(N=O)C(=O)N[C@@H]1[C@@H](O)[C@H](O)[C@@H](CO)O[C@@H]1O`, the result was inactive.

On to `O=C1c2c(O)ccc(Nc3ccc(CCO)cc3)c2C(=O)c2c([N+](=O)[O-])ccc(O)c21`, for which the compound was classed as inactive.

As to `CC(=O)CCC(C)C`, the call was inactive.

Take `O=c1[nH]cccc1O`: the call was inactive.

Consider `CCOCN(C(=O)CS(=O)(=O)O)c1c(C)cccc1CC`, for which the result was inactive.

Regarding `c1ccc(C[P+](c2ccccc2)(c2ccccc2)c2ccccc2)cc1`, the compound was called inactive.

In the case of `CCc1ccc(C)nc1`, the call was inactive.

For the compound `Nc1c(Br)cc([N+](=O)[O-])cc1Br`, the compound was classed as inactive.

With `CC(=O)c1ccccc1N`, the compound was called inactive.

On to `OCC1CCCO1` (centres undefined), for which the compound was called inactive.

With `CCCCCCCC/C=C\CCCCCCCC(=O)OCC(O)CO` (centres undefined), the result was inactive.

For `Cc1ccc([N+](=O)[O-])c(C)c1`, the compound was called inactive.

Regarding `Brc1nc2ccccc2s1`, the compound was classed as inactive.

With `O=C1c2ccccc2C(=O)c2c(Cl)cccc21`, the outcome was inactive.

Regarding `OCCCCC(F)(F)C(F)(F)C(F)(F)C(F)(F)F`, the call was inactive.

In the case of `C[Si](C)O[Si](C)C`, the compound was classed as inactive.

Take `CCC/C=C/CO`: the call was inactive.

`CC(=O)C=O`: the compound was called inactive.

With `CCCCOC(=O)[C@H](C)O`, the outcome was inactive.

Tested on in another test: not listed separately
Put plainly: ATG_NFI_CIS: Attagene CIS-FACTORIAL HepG2 Assay for human Nuclear Factor I (NFI) (AID 2282989). As to conditions: HepG2 cis-regulatory reporter, NFI response element transcription; actives raise or lower the signal. An outline of the steps: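 Cells: human liver HepG2, transiently transfected with promoter-regulated reporter transcription units. Exposure 24 h. Detection: fluorescent RT-PCR products separated by capillary electrophoresis, normalised to DMSO negative control.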
As for `CCOC(=O)C1CC(=O)C(=C(O)C2CC2)C(=O)C1` (centres undefined), the outcome was inactive.

For the compound `CCCCCC/C=C/CCCCCCCC(=O)O`, the outcome was inactive.

Usually AC50 stands for the concentration at which the activity in the assay is half-maximal. On to `Oc1ccc(C2(c3ccc(O)c(C4CCCCC4)c3)CCCCC2)cc1C1CCCCC1`, for which the AC50 is 8.18 µM (active).

On to `N#CCCOCCC#N`, for which the compound was called inactive.

As to `CCCCCCCCCCCCCC[P+](CCCC)(CCCC)CCCC`, the AC50 was 1.24 µM (active).

Turning to `CCc1cc(Cc2cc(CC)c(N)c(CC)c2)cc(CC)c1N`, the AC50 is 53.4 µM (active).

With `CC(C)(C)c1cc(Cc2cc(C(C)(C)C)c(O)c(C(C)(C)C)c2)cc(C(C)(C)C)c1O`, the outcome was inactive.

Consider `O=C1OC(=O)c2ccc3c4c(ccc1c24)C(=O)OC3=O`, for which the compound was classed as inactive.

For the compound `OCCC(O)CO` (centres undefined), the result was inactive.

As to `Cc1ccc(O)cn1`, the compound was classed as inactive.

On to `CCOC(OCC)OCC`, for which the compound was called inactive.

`Brc1ccccn1`: the call was inactive.

For the compound `C[C@]12CC[C@H]3C(=CCc4cc(O)ccc43)[C@@H]1CCC2=O`, the outcome was inactive.

As for `CCCCC(CC)COC(=O)c1ccc(N(C)C)cc1` (centres undefined), the compound was classed as inactive.

As to `CN(C)C(C)(C)CO`, the result was inactive.

On to `O=S(=O)(O)c1ccc(Cl)cc1`, for which the compound was classed as inactive.

As for `N#Cc1ccccc1O`, the compound was classed as inactive.

Turning to `CN(N=O)C(=O)N[C@@H]1[C@@H](O)[C@H](O)[C@@H](CO)O[C@@H]1O`, the result was inactive.

Regarding `O=C1c2c(O)ccc(Nc3ccc(CCO)cc3)c2C(=O)c2c([N+](=O)[O-])ccc(O)c21`, the compound was classed as inactive.

For the compound `CC(=O)CCC(C)C`, the outcome was inactive.

On to `O=c1[nH]cccc1O`, for which the result was inactive.

Take `CCOCN(C(=O)CS(=O)(=O)O)c1c(C)cccc1CC`: the result was inactive.

Take `c1ccc(C[P+](c2ccccc2)(c2ccccc2)c2ccccc2)cc1`: the call was inactive.

Turning to `CCc1ccc(C)nc1`, the compound was called inactive.

As for `Nc1c(Br)cc([N+](=O)[O-])cc1Br`, the result was inactive.

Turning to `CC(=O)c1ccccc1N`, the call was inactive.

`OCC1CCCO1` (centres undefined): the compound was called inactive.

`CCCCCCCC/C=C\CCCCCCCC(=O)OCC(O)CO` (centres undefined): the call was inactive.

As for `Cc1ccc([N+](=O)[O-])c(C)c1`, the outcome was inactive.

As to `Brc1nc2ccccc2s1`, the compound was called inactive.

Turning to `O=C1c2ccccc2C(=O)c2c(Cl)cccc21`, the compound was classed as inactive.

As to `C[Si](C)O[Si](C)C`, the compound was called inactive.

`CCC/C=C/CO`: the result was inactive.

Consider `CC(=O)C=O`, for which the outcome was inactive.

Regarding `CCCCOC(=O)[C@H](C)O`, the compound was classed as inactive.

Another test addresses Myc proto-oncogene protein (Homo sapiens) (UniProt P01106). Put plainly: ATG_Myc_CIS: Attagene CIS-FACTORIAL HepG2 Assay for human Myelocytomatosis (Myc) Proto-Oncogene Transcription Factor (AID 2282990). The conditions noted are these: HepG2, Attagene cis-reporter transcription factor activity; actives raise or lower the signal. An outline of the steps:
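Multiplexed cis-reporter transcription in HepG2 cells after 24 h chemical treatment. Reporter mRNA measured by RT-PCR and capillary electrophoresis fluorescence; activity fitted bidirectionally against DMSO control.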
For `CCOC(=O)C1CC(=O)C(=C(O)C2CC2)C(=O)C1` (centres undefined), the compound was called inactive.

For the compound `CCCCCC/C=C/CCCCCCCC(=O)O`, the compound was classed as inactive.

As for `Oc1ccc(C2(c3ccc(O)c(C4CCCCC4)c3)CCCCC2)cc1C1CCCCC1`, the call was inactive.

For `N#CCCOCCC#N`, the result was inactive.

Consider `CCCCCCCCCCCCCC[P+](CCCC)(CCCC)CCCC`, for which the call was inactive.

Take `CCc1cc(Cc2cc(CC)c(N)c(CC)c2)cc(CC)c1N`: the half-maximal activity concentration (AC50) is 57.3 µM (active).

`CC(C)(C)c1cc(Cc2cc(C(C)(C)C)c(O)c(C(C)(C)C)c2)cc(C(C)(C)C)c1O`: the compound was classed as inactive.

`O=C1OC(=O)c2ccc3c4c(ccc1c24)C(=O)OC3=O`: the result was inactive.

Turning to `OCCC(O)CO` (centres undefined), the compound was classed as inactive.

For the compound `Cc1ccc(O)cn1`, the compound was classed as inactive.

With `CCOC(OCC)OCC`, the result was inactive.

Turning to `Brc1ccccn1`, the compound was called inactive.

As for `O=S(=O)(O)CCC(F)(F)C(F)(F)C(F)(F)C(F)(F)F`, the compound was classed as inactive.

As to `C[C@]12CC[C@H]3C(=CCc4cc(O)ccc43)[C@@H]1CCC2=O`, the call was inactive.

Turning to `CCCCC(CC)COC(=O)c1ccc(N(C)C)cc1` (centres undefined), the compound was classed as inactive.

For the compound `CN(C)C(C)(C)CO`, the compound was called inactive.

Take `O=S(=O)(O)c1ccc(Cl)cc1`: the outcome was inactive.

On to `N#Cc1ccccc1O`, for which the result was inactive.

For `CN(N=O)C(=O)N[C@@H]1[C@@H](O)[C@H](O)[C@@H](CO)O[C@@H]1O`, the outcome was inactive.

Consider `O=C1c2c(O)ccc(Nc3ccc(CCO)cc3)c2C(=O)c2c([N+](=O)[O-])ccc(O)c21`, for which the call was inactive.

Turning to `CC(=O)CCC(C)C`, the compound was classed as inactive.

Take `O=c1[nH]cccc1O`: the result was inactive.

Regarding `CCOCN(C(=O)CS(=O)(=O)O)c1c(C)cccc1CC`, the call was inactive.

As for `c1ccc(C[P+](c2ccccc2)(c2ccccc2)c2ccccc2)cc1`, the compound was called inactive.

Take `CCc1ccc(C)nc1`: the outcome was inactive.

On to `Nc1c(Br)cc([N+](=O)[O-])cc1Br`, for which the call was inactive.

For the compound `CC(=O)c1ccccc1N`, the compound was called inactive.

In the case of `OCC1CCCO1` (centres undefined), the result was inactive.

Regarding `CCCCCCCC/C=C\CCCCCCCC(=O)OCC(O)CO` (centres undefined), the compound was called inactive.

Consider `Cc1ccc([N+](=O)[O-])c(C)c1`, for which the outcome was inactive.

In the case of `Brc1nc2ccccc2s1`, the outcome was inactive.

In the case of `O=C1c2ccccc2C(=O)c2c(Cl)cccc21`, the compound was classed as inactive.

Take `OCCCCC(F)(F)C(F)(F)C(F)(F)C(F)(F)F`: the compound was classed as inactive.

Turning to `C[Si](C)O[Si](C)C`, the result was inactive.

Take `CCC/C=C/CO`: the compound was classed as inactive.

For the compound `CC(=O)C=O`, the outcome was inactive.

`CCCCOC(=O)[C@H](C)O`: the call was inactive.

Values taken from PubChem BioAssay (EPA / NIEHS).
